Pf Dd2 growth: qHTS Primary assay for Inhibitors of Plasmodium falciparum Dd2 growth in vitro; Potency, µM (top dose mostly 28.9 µM), hits mostly inhibitors; P. falciparum Dd2 growth, SYBR Green, 72 h; AID 1347417, 2020; hit rate 4.3% among 120,000; active = well fitted inhibition curve with a large enough effect; note: nearly all actives have a fitted effect of over 65% in size
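Readout: SYBR Green fluorescence, 485 nm excitation, 535 nm emission, after ~16 h lysis at 37C. Before that, Dd2-infected red cells (2.5% hematocrit) grew 72 h with compound, 29 uM top final concentration.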
A number is an active result; n = inactive; [ ] = dose if it differs, or a comment. Many of the other results were omitted from the sample, so hits are more common in it than they were.

SMILES	Pf Dd2 growth
COc1ccc(OC2CN(Cc3ccccc3)C2)cc1	n
CC[C@@H]1[C@@H](NC(=O)Cc2csc(C(C)=O)c2)[C@@H]2CCO[C@H]12	n
Fc1ccc(CNCc2cccnc2N2CCN(c3ccccn3)CC2)cc1F	5µM
CN(C)c1ccc(NC(=O)Cn2cc(S(=O)(=O)Cc3cccc(Cl)c3)c3ccccc32)cc1	n
CCCC(=O)NCC(c1ccc2c(c1)OCO2)N1CCN(c2ccc(F)cc2)CC1 (stereo unspecified)	n
C=CCC1(CO)CCCN(CCOc2ccc(C)cc2Cl)C1 (stereo unspecified)	8.9µM
COc1cccc(CN2C(=O)OC3(CCN(C(=O)c4ccn(C)n4)CC3)C2(C)c2cccnc2)c1 (stereo unspecified)	n
O=c1c2cc3c(cc2n(Cc2cccc(Cl)c2)c(=O)n1Cc1nc(-c2ccccc2)no1)OCO3	n
Cc1nc(CN2CCN(CC3(O)CCNC3)CC2)cs1 (stereo unspecified)	n
C=CCC1(CO)CCCN(C(=O)CCCOc2ccccc2)C1 (stereo unspecified)	n
c1ccc(CCN2CCNc3cc(NCCN4CCOCC4)ncc3C2)cc1	n
O=C(Cc1ccccc1Cl)N1CCN(c2cc(-c3ccccc3)[nH]n2)CC1	n
COc1ccc(CNC[C@H]2C[C@@H]3CCN2C[C@@H]3c2cc(-c3ccc(F)cc3)nn2C)cc1	13µM
CN(C)c1ccc(CN[C@H]2CC(C)(C)[C@@H]3C[C@@](C)(O)CC[C@]23CCC(=O)NCCc2c[nH]c3ccccc23)cc1	n
O=C1CCN(C(=O)[C@@H]2CCCN2S(=O)(=O)c2cccc3cccnc23)CCCCCCN1	n
COc1cccc(-c2ccc(NC(=O)C3CCCN3C(=O)CNC(C)=O)cc2)c1 (stereo unspecified)	n
Cc1cccc(CN(CCN2CCCCC2)CC2CCCN(C3CCCC3)C2)n1 (stereo unspecified)	n
Cc1ccc(NC(=O)Cn2c(=O)c(-c3noc(C)n3)c3n(c2=O)CCCCC3)c(C)c1	n
CC1CCCCN1Cc1nc2c(c(=O)n(C)c(=O)n2C)n1Cc1ccc(Br)cc1 (stereo unspecified)	n
C=CCC1(C(=O)O)CCCN(Cc2cc3c(cc2OC)OCO3)C1 (stereo unspecified)	n
CCCCS(=O)(=O)c1oc(-c2ccc(F)cc2)nc1S(=O)(=O)c1ccccc1	n
CCc1noc(-c2cn(C3CCN(C(=O)c4cc(C5CC5)[nH]n4)C3)nn2)n1 (stereo unspecified)	n
CCOC(=O)C1CCCN(S(=O)(=O)c2cc(Br)cc3c2N(C(C)=O)CC3)C1 (stereo unspecified)	n
COc1cccc(CN2CCCC3(COc4ccccc4C(=O)N3)C2)c1 (stereo unspecified)	11µM
O=C1NC2(CCN(Cc3ccc(F)cc3)C2)Oc2ccccc21 (stereo unspecified)	11µM
SMILES	Pf Dd2 growth
COC(=O)CN1C(=O)[C@@H]2C[C@@H](O)CN2C2(CN(C3Cc4ccccc4C3)C2)C1=O	n
COc1cc2nc(Nc3ccc(C)c(C)c3)nc(N)c2cc1OC	0.1µM
CN(c1ccccc1)c1ccc2nnc(-c3cc(C(=O)NCCc4ccccc4)ccn3)n2n1	8.9µM
CC(=O)Nc1ccc(CN2CCC3(CC2)NC(=O)c2ccccc2O3)cc1	n
O=C(CC1CCOC2(CCN(S(=O)(=O)Cc3ccccc3)CC2)C1)N1CCOCC1 (stereo unspecified)	n
COCCNC(=O)[C@@H]1C[C@@H](O)CN1C1CCN(C(=O)c2cccc(OC)c2)CC1	n
CN(C)C(=O)c1ccc2cncn2c1	n
CCN(CC)C(=O)C(C)[C@@H]1CC[C@@]2(C)Cc3sc(NC(=O)C4CC4)nc3[C@@H](C)[C@@H]2[C@H]1O (stereo partly specified)	n
CN1CCC(NC[C@H]2COCc3nc4cc(S(C)(=O)=O)ccc4n32)CC1	n
CCOc1ccccc1C(=O)N1CCN(C(=O)c2nnn3c2COC(c2ccc(Cl)cc2)C3)CC1 (stereo unspecified)	n
Cc1ccc(CCNC(=O)CN(c2ccc(C)cc2)S(=O)(=O)c2c(C)noc2C)cc1	n
Cc1cc(F)cc(CN2CCc3nc(C(=O)Nc4ccccc4)oc3CC2)c1	n
COc1ccc2nc([C@H]3CCN(C4CCN(C(C)=O)CC4)C3)[nH]c2c1	n
CC(C)(Oc1nn(CC2CCOCC2)c2ccccc12)C(=O)NCC1CCOCC1	n
O=C(Cn1c2c(c(=O)n1Cc1ccccc1)CCN(Cc1ccccc1)C2)NCc1ccc2c(c1)OCO2	n
O=C(NCc1nnc2cc(-c3nc(C4CC4)no3)ccn12)c1ccncc1	n
Cc1cc(C(=O)N2C[C@@H](COc3ccccc3)[C@H](C(N)=O)C2)no1	n
Cc1cn2nc(C(=O)N3CCCC3)cc2c(N(C)Cc2ccccc2)n1	n
O=C1NC2(CCCN(Cc3ccccc3)C2)Oc2ccccc21 (stereo unspecified)	13µM
CC(C)(Oc1nn(CC2CC2)c2ccc(CN3CCCC3)cc12)C(=O)NCC(F)(F)F	13µM
Cc1nc2cccnc2n1CC1CCCN(S(=O)(=O)c2ccc3c(c2)CCC3)C1 (stereo unspecified)	n
O=c1cc(-c2ccccc2)c2cc(Cl)c3c(c2o1)CN(Cc1ccccc1)CO3	13µM
CC(C)c1ccc(-c2noc(SCC(=O)N(C)c3ccc(F)cc3)n2)cc1	0.79µM
CCOc1ccc(C(=O)N2CCC(c3n[nH]c(=O)n3-c3ccc(C)cc3)CC2)cc1	n

High-throughput results (PubChem BioAssay)
